Screening results deposited in PubChem by several laboratories.
GIRK2 act: Activators of human GIRK2-containing channels. activation (% efficacy), % for hits at 37.5 µM. 34,000 tested, under 10 active. P48051. HEK293 GIRK2/NPY4 cells, thallium flux fluorescence;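 active means primary screen hit, no activity in plain HEK293 cells, and in GIRK2-only cells above 5% efficacy rising with concentration; inactive means the rest, including fluorescent compounds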;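 further: efficacy is normalized control-subtracted fluorescence 15 s after thallium addition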
GluA2 TARP mod: modulates AMPAR-stargazin complexes; 3.5% of 40,000 active; O88602+P19491; HEK293 GluA2+stargazin, membrane potential dye (FDSS), glutamate EC50; hits were called plate by plate, in both directions; AID 1259245; calls only at 30 µM;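 active means any of four per-well response measures lying three or more SD from its plate-wide compound average, in either direction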
The depositor's hits bear a star; i = inactive; . = not tested or not shown; + = active, no number. This excerpt belongs to a sample that is enriched for hits.

SMILES	GIRK2 act	GluA2 TARP mod
CC(=O)Nc1cccc(NC(=O)C(=O)NCC(c2cccs2)N2CCOCC2)c1 (centres undefined)	.	i
COc1ccc2nc(N(CCN3CCOCC3)C(=O)c3nc4ccccc4s3)sc2c1	i	i
CCOC(=O)N1CCN(C(=O)CN2CCC(COCc3cc(OC)cc(OC)c3)CC2)CC1	i	i
O=C(Cc1ccc(NC(=O)c2ccc(F)cc2Cl)cc1)NCc1cccs1	i	i
Nc1sc(SCC(=O)NCc2ccc(F)cc2)nc1-c1ccccc1	i	+
Cc1ccc(S(=O)(=O)Nc2nc(CCC(=O)Nc3cccc(F)c3)cs2)cc1	i	i
COc1ccc(N2CCN(C(c3cccs3)C(C)NS(=O)(=O)c3ccc(Cl)cc3)CC2)cc1 (centres undefined)	.	+
CC(=O)N1CCc2c(sc(NC(=O)c3ccccc3)c2-c2nc3ccccc3s2)C1	.	i
O=C(Nc1ccc(F)c(F)c1)c1n[nH]c2ccccc12	.	+
Cc1c(NC(C)c2cc(Cl)ccc2O)c(=O)n(-c2ccccc2)n1C (centres undefined)	.	+
Cc1ccc(C(=O)Nc2ccc(C(=O)NCCNC(=O)c3ccccc3C)cc2)cc1	.	+
CC(C)S(=O)(=O)c1cccc(C(=O)Nc2sccc2C#N)c1	i	i
COc1cccc(C(=O)NCC(O)(c2cccs2)C2CC2)c1OC (centres undefined)	i	i
COc1ccc(Br)c(C(=O)NCC(C)(O)c2ccc3c(c2)OCO3)c1 (centres undefined)	i	i
Cc1ccc(CN2C(=O)NC3(CCN(C(=O)Nc4ccc(F)c(Cl)c4)CC3)C2=O)cc1	i	+
O=C(NCC1(O)CCc2ccccc21)Nc1ccccc1Cl (centres undefined)	i	i
COc1ccc(CCNC(=O)CCCn2nc(-c3cccs3)ccc2=O)cc1	i	.
Cc1ccc(CN2C(=O)N(c3ccc(C)c(Cl)c3)C3CS(=O)(=O)CC32)cc1 (centres undefined)	i	i
CCOc1ccc(OCCNC(=O)Cc2cccc3ccccc23)cc1	i	i
CC(C)N(C(=O)Cn1nc(-c2ccco2)c2sc(N3CCOCC3)nc2c1=O)c1ccccc1	i	i
Cc1ccccc1N1C(=O)CC(c2cn(Cc3ccccc3)c3ccccc23)C1=O (centres undefined)	.	+
O=C(Nc1ccccn1)c1ccc(Oc2ncccn2)cc1	i	.
Cc1nc(NC(=O)c2cccc(Br)c2)sc1C	i	+
O=C(c1cccc(F)c1)N(CCCn1ccnc1)c1nc2c(F)cccc2s1	i	+
O=C(CC(NCc1ccco1)C(=O)O)Nc1ccc(C(=O)O)cc1 (centres undefined)	.	i
SMILES	GIRK2 act	GluA2 TARP mod
COc1ccc(-n2c(COc3ccc4c(c3)OCO4)nnc2SCC(=O)c2ccccc2)cc1	.	i
Cn1ccc(C(=O)N2CCNC(=O)C2(C)C)n1	i	i
CCOc1ccc(S(=O)(=O)NCCOC)c(C)c1C	.	i
Cn1cccc1C(CNC(=O)c1c(F)cccc1F)N1CCOCC1 (centres undefined)	i	i
COc1ccc(Cl)cc1NC(=O)CSc1ncc(-c2ccc(F)cc2)o1	i	.
COC(=O)Cn1c(=NC(=O)c2ccn(C)n2)sc2c(OC)ccc(OC)c21	i	i
Cc1cc(C(=O)NCC(c2ccc(F)cc2)N2CCN(C)CC2)no1 (centres undefined)	i	i
Cc1ccc(S(=O)(=O)N2CCCc3cc(NC(=O)c4ccccc4)ccc32)cc1	.	i
COCCOC(=O)C1=C(C)N(C)C(=O)NC1c1ccc2c(c1)OCO2 (centres undefined)	.	i
COc1ccc(CNC(=O)c2ccc(S(=O)(=O)c3ccc(C)c(C)c3)nc2)cc1OC	i	i
COc1ccc(OC)c2sc(N(CCN3CCOCC3)C(=O)c3ccn(C)n3)nc12	i	i
COC(=O)N1CCC(CNC(=O)C(=O)NCCc2ccccc2)CC1	i	i
CN(C)CCNc1cc(C(C)(C)C)nc2c(-c3ccccc3)cnn12	i	+
O=C(Nc1ccc2c(c1)CN(S(=O)(=O)c1ccccc1)CC2)c1ccc2nsnc2c1	i	+
Cc1cccn2c(=O)c(C(=O)NCCCN3CCOCC3)c(O)nc12	i	+
CCC(CO)NC(=O)C(=O)Nc1ccc(C)c(Cl)c1 (centres undefined)	.	i
COc1ccccc1N1CC(C)Cn2c1nc1c2c(=O)n(Cc2ccc(C)cc2)c(=O)n1C (centres undefined)	.	+
CCOc1ccc(NC(=O)C23CC4CCC(CC(C4)C2)C3)cc1	.	+
COc1cc(OC)cc(C(=O)NCC2(c3ccccc3)CCOCC2)c1	i	i
Cn1c(-c2ccccn2)nn(CCNC(=O)Nc2ccccc2)c1=O	i	i
COCc1nc2ccccc2n1CC(O)COc1ccc(C(C)C)cc1 (centres undefined)	i	+
O=C(Nc1ccccc1)N1CCC2(CC1)NC(=O)N(CCc1ccccc1)C2=O	i	i
Cc1ccc(S(=O)(=O)NCCn2nc(C)c(Cl)c2C)c(C)c1	i	+
